Results filed as inconclusive are left out. Active and inactive are the calls of the source. Unless noted, calls follow the shape of the dose curve; as a rule, active = well fitted curve in the direction sought with a large enough effect; inconclusive = small, poorly fitted or top-dose-only effect, or another doubt; inactive = no such curve, though single readings can be large; an effect the other way counts as inactive or inconclusive.
Legend:
[1] = target: Cytochrome P450 3A4 (Homo sapiens) (UniProt P08684); assay: qHTS Assay for Inhibitors and Substrates of Cytochrome P450 3A4 (AID 884); also: potency is read from the fitted curve at half-maximal effect; nearly all actives have a fitted effect of over 50% in size
In short: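 20 nM human CYP3A4 with 25 uM Luciferin-PPXE (at KM) in 200 mM KPO4, preincubated 10 min with compound; NADPH regeneration started a 60 min RT reaction. Luciferin detected by luminescence, normalized to 57 uM ketoconazole as full inhibition.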

[2] = target: Cytochrome P450 3A4 (Homo sapiens) (UniProt P08684); assay: qHTS Assay for Activators of Cytochrome P450 3A4 (AID 885); also: nearly all actives have a fitted effect of over 65% in size
In short: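 Quantitative HTS format: compounds preincubated with 20nM human CYP3A4 and Luciferin-PPXE substrate at KM, reaction started by NADPH regeneration, stopped after 60 min, luciferase luminescence read 20 min later.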

[3] = Confirmation and Secondary Assay for Modulators of Hemoglobin Beta Chain Splicing at IVS2 654 locus (AID 910);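 also: HeLa cells stably carrying EGFP split by mutant beta-globin IVS2-654 intron; per-well total GFP intensity by laser scanning cytometry after 2-day treatment; % of control where 0% means no effect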
In short: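 Readout: per-well total peak green fluorescence (488 nm ex, 500–520 nm em) from objects 5–250 µm, reflecting correct splicing of an EGFP-654 reporter. Compounds were applied for 2 days at 37 °C to overnight-plated HeLa EGFP-654 cells; controls were DMSO and 500 nM IVS2-654 PNA.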

[4] = Confirmation and Secondary Assay for Modulators of Hemoglobin Beta Chain Splicing at IVS2 705 locus (AID 930);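 also: HeLa cells stably expressing the EGFP-705 splicing reporter; GFP fluorescence per well restored by corrected splicing of the IVS2-705 intron in EGFP; % of control where 0% means no effect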
In short: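 HeLa IVS2-705 EGFP reporter cells, 500/well, compound 2 d at 37C; correct splicing yields fluorescent EGFP. Control: 500 nM antisense PNA. Read-out: total peak GFP intensity.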

[5] = qHTS Assay for Lipid Storage Modulators (AID 1519; calls by dose curve); conditions: Drosophila S3 cells, BODIPY lipid droplet/cell ratio, laser cytometry, cells loaded with oleic acid; for activity change, negative = inhibition: at 57.5 µM (top of the series)
In short: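 Cells seeded at 5,000 per well were treated with compounds over a concentration series and loaded with oleic acid (400 uM, as added). Lipid droplet fluorescence (488 nm excitation, 500-530 nm channel) was read by laser-scanning cytometry and normalized to 20 uM Triacsin C.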

[6] = target: Lysosomal acid glucosylceramidase (Homo sapiens) (UniProt P04062); assay: Glucocerebrosidase-p2 (AID 348; in the data active = potency below about 10 µM; also: potency is read from the fitted curve at half-maximal effect); conditions: purified GBA, blue fluorogenic substrate, 40 min
In short: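 Compounds titrated from 0.6 nM upwards against 0.2 nM enzyme in pH 5.9 citric acid/KH2PO4, taurocholate, tween-20; blue fluorogenic substrate 80 uM, 40 min room temperature, stopped and read Ex 365/Em 440 for AC50.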

[7] = AP1 Signaling Pathway (AID 357; active = well fitted curve in either direction with a large enough effect, not every such curve was filed as active;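 also: ME-180 reporter cells stimulated with EGF at its EC50 level; % is scaled to controls: 0 for no effect and ±100 for the full control effect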); conditions: ME-180 AP-1-bla reporter, EGF-induced, beta-lactamase ratio, 5 h; at 7.69 µM (top of the series) unless noted
In short: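 Titration-series screen for positive or negative modulators of EC50 EGF-induced signaling in ME-180 cells carrying an AP-1-driven beta-lactamase reporter. After 5 hours at 37 degrees Celsius, CCF4 460nm/530nm emission ratio gave %Activity; AC50 values derived.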

[8] = target: Cytochrome P450 1A2 (Homo sapiens) (UniProt P05177); assay: p450-cyp1a2 (AID 410; calls by dose curve; also: potency is read from the fitted curve at half-maximal effect)
In short: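 Luminescent readout of luciferin formed from Luciferin-ME by human CYP1A2; data normalized against complete inhibition by 57 uM furafylline. Enzyme 20nM, substrate 100uM at Km, 100mM KPO4 buffer, 60 min reaction at room temperature.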

[9] = NFAT Signaling Pathway (AID 444; active = well fitted curve in either direction with a large enough effect, not every such curve was filed as active;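 also: carbachol stimulus at about its EC50 of 1 µM final; % is scaled to controls: 0 for no effect and ±100 for the full control effect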); conditions: Jurkat NFAT-bla M1, carbachol, beta-lactamase ratio, 5 h; at 7.69 µM (top of the series) unless noted
In short: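 Read-out: CCF4 FRET ratio (460 nm/530 nm) after 1 h RT dye loading, used for %activity and AC50 from titration series. Cells: Jurkat NFAT-β-lactamase/M1 line, treated with compound plus 1 uM carbachol for 5 h, 37 °C.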

[10] = Stat Signaling Pathway (AID 446; active = well fitted curve in either direction with a large enough effect, not every such curve was filed as active;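 also: ME-180 cervical cancer cells given 40 pM IL-6 alongside compound; SIE-controlled beta-lactamase reporter measured as 460/530 nm FRET emission ratio; % is scaled to controls: 0 for no effect and ±100 for the full control effect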); conditions: ME-180 SIE beta-lactamase reporter, IL-6 stimulated, 5 h; at 7.69 µM (top of the series) unless noted
In short: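 IL-6/STAT signaling read in ME-180 cells via an SIE beta-lactamase reporter. Stimulus was 40 pM IL-6 (its AC50) for 5 hrs, so both activation and inhibition register.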

[11] = target: Glucocorticoid receptor (Homo sapiens) (UniProt P04150); assay: GR-GFP Redistribution (AID 450;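 active = compounds whose dose series gives a full or clear partial fitted curve of increased nuclear translocation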; also: potency is read from the fitted curve at half-maximal effect); conditions: U2OS GR-GFP nuclear translocation, laser cytometry, 2 h
[12] = target: Glucocorticoid receptor (Homo sapiens) (UniProt P04150); assay: GR-EFC Redistribution (AID 451; calls by dose curve; also: potency is read from the fitted curve at half-maximal effect); conditions: CHO-K1 GR-EFC translocation, beta-gal luminescence, 2 h
In short: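 Translocation of GR-ED fusion to nuclear EA restores b-gal, read by luminescence after 1 h room-temperature detection. Engineered CHO-K1 biosensor cells, 1,000/well, exposed 2 h at 37 C to titrations up to 46 uM final.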

[13] = target: Mitogen-activated protein kinase 10 (Mus musculus) (UniProt Q61831); assay: JNK3 AlphaScreen Assay (AID 530; active = well fitted curve in either direction with a large enough effect, not every such curve was filed as active;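 also: kinase came from lysate of stimulated human HepG2 cells; signal reports phosphorylation of biotinylated GST-cJun 1-79 at Ser73 with 10 µM ATP; % is scaled to controls: 0 for no effect and ±100 for the full control effect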)
In short: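 Compound titrations were preincubated 15 minutes at room temperature with substrate, antibody and pre-activated JNK3-containing HepG2 lysate. Reactions were started with 10 uM ATP and stopped with EDTA-containing bead buffer for AlphaScreen detection.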

[14] = target: 3',5'-cyclic-AMP phosphodiesterase 4B (Homo sapiens) (UniProt Q07343); assay: qHTS Assay for Inhibitors of PDE-IV (AID 607; active = well fitted activation curve with a large enough effect in the main read-out, with a control signal flat, not every such curve was filed as active; also: % of control where 0% means no effect)
In short: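 Live HEK293 cells with a modified cyclic nucleotide-gated (CNG) channel report intracellular cAMP via membrane-potential dye fluorescence (ex 535/em 590 nm). Endogenous PDE-IV was targeted. Compounds were tested at up to 22.9 uM final; RO 20-1724 100 uM served as control.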

[15] = target: Dual specificity protein kinase CLK4 (Homo sapiens) (UniProt Q9HAZ1); assay: qHTS Assay for Inhibitors of CDC-like Kinase 4 (Kinase-Glo Assay) (AID 1770); also: % is scaled to controls: 0 for no effect and ±100 for the full control effect; nearly all actives have a fitted effect of over 65% in size
In short: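 Recombinant human Clk4 (25 nM) phosphorylated RS repeat peptide (100 uM) with 1 uM ATP in Tris pH 7.5/MgCl2/EGTA/DTT/Triton buffer for 4.5 h at room temperature. Residual ATP was quantified by Kinase-Glo luciferase luminescence.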

[16] = target: Dual specificity protein kinase CLK4 (Homo sapiens) (UniProt Q9HAZ1); assay: qHTS Assay for Inhibitors of CDC-like Kinase 4 (ADP-Glo Assay) (AID 1771); also: % is scaled to controls: 0 for no effect and ±100 for the full control effect; nearly all actives have a fitted effect of over 70% in size
In short: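 Luminescence from ADP-Glo reports ADP produced by 25 nM Clk4 acting on 100 uM RS repeat peptide with 1 uM ATP over 1 hr at room temperature; residual ATP is depleted before ADP is converted to ATP for detection.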

[17] = target: Dual specificity protein kinase CLK4 (Homo sapiens) (UniProt Q9HAZ1); assay: qHTS Assay for Inhibitors of CDC-like Kinase 4 (ADP-FP Assay) (AID 1795); also: % is scaled to controls: 0 for no effect and ±100 for the full control effect; nearly all actives have a fitted effect of over 60% in size
In short: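 Recombinant human Clk4 (6.25 nM) phosphorylated RS repeat peptide (100 uM) with 1 uM ATP in Tris pH 7.5/MgCl2/EGTA/DTT/Triton buffer for one hour. ADP was quantified by Transcreener competitive fluorescence polarization against an ADP calibration curve.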

[18] = target: Ubiquitin carboxyl-terminal hydrolase 1 (Homo sapiens) (UniProt O94782); assay: Inhibitors of USP1/UAF1: Pilot qHTS (AID 504865);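 also: rhodamine fluorescence freed from ubiquitin-rhodamine substrate followed over time; top concentration of the series differs between compounds; % is scaled to controls: 0 for no effect and ±100 for the full control effect; nearly all actives have a fitted effect of over 35% in size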
In short: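 USP1/UAF1 complex (1nM) preincubated with compound 15 min at room temperature, then Ub-Rho substrate (150nM final) added. Fluorescence read kinetically at 480/540 nm, 6 reads every 60 seconds. Buffer: 50mM HEPES pH 7.8, 0.5mM EDTA, 0.1 mg/ml BSA, 1mM TCEP, 0.01% Tween-20.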

[19] = qHTS Assay for Identification of Small Molecule Agonists for Hypoxia Response Element Signaling Pathway (AID 914; active = well fitted activation curve with a large enough effect in the signal ratio, with a control signal flat, not every such curve was filed as active; the % refers to the signal ratio; also: % of control where 0% means no effect); conditions: ME-180 (cervical carcinoma) HRE-bla reporter, beta-lactamase ratio, CoCl2, 17 h; activation: stronger effect = higher value
In short: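 HRE-bla ME-180 assay for agonist-like enhancement of an EC50 CoCl2 stimulus: 17 h at 37 degrees Celsius, CCF4 for 2.5 h, ratiometric 460/530 nm signal converted to %Activity and fitted to AC50.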

[20] = measured here: cell count channel max response
[21] = measured here: lipid channel max response

Sequence of Dual specificity protein kinase CLK4 (Homo sapiens) (Q9HAZ1 whole entry, looked up): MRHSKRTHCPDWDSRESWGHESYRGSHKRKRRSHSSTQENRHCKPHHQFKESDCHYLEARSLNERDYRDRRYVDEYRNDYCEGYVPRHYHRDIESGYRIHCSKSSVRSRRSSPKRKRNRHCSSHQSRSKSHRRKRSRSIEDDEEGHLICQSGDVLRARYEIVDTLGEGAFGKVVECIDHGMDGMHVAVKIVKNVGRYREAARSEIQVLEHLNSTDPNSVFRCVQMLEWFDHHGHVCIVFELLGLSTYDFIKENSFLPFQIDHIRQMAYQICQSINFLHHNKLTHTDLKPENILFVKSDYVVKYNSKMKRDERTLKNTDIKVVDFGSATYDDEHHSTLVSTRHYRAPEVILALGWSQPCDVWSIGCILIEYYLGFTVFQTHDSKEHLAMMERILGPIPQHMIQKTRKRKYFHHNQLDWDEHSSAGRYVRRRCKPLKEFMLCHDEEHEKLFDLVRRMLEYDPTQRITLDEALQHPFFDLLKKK
Sequence of 3',5'-cyclic-AMP phosphodiesterase 4B (Homo sapiens) (Q07343 whole entry, looked up): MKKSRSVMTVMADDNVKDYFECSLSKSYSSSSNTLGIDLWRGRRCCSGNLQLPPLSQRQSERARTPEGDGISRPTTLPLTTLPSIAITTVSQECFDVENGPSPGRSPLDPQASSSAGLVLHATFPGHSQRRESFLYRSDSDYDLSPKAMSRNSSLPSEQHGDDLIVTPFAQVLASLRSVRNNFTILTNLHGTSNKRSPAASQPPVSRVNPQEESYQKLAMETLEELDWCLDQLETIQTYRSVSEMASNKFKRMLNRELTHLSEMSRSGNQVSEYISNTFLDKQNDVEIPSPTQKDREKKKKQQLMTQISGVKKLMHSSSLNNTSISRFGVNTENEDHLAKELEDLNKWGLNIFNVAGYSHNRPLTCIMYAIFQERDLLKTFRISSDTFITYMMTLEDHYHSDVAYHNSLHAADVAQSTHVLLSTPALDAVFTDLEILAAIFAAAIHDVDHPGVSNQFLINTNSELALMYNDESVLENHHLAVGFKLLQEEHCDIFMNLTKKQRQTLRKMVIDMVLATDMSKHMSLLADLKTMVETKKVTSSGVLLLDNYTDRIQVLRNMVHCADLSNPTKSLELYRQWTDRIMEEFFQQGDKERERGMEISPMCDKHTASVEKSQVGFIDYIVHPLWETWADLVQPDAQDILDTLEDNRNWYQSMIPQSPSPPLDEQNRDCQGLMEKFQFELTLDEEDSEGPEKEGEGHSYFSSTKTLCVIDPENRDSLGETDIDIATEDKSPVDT
Sequence of Ubiquitin carboxyl-terminal hydrolase 1 (Homo sapiens) (O94782 whole entry, looked up): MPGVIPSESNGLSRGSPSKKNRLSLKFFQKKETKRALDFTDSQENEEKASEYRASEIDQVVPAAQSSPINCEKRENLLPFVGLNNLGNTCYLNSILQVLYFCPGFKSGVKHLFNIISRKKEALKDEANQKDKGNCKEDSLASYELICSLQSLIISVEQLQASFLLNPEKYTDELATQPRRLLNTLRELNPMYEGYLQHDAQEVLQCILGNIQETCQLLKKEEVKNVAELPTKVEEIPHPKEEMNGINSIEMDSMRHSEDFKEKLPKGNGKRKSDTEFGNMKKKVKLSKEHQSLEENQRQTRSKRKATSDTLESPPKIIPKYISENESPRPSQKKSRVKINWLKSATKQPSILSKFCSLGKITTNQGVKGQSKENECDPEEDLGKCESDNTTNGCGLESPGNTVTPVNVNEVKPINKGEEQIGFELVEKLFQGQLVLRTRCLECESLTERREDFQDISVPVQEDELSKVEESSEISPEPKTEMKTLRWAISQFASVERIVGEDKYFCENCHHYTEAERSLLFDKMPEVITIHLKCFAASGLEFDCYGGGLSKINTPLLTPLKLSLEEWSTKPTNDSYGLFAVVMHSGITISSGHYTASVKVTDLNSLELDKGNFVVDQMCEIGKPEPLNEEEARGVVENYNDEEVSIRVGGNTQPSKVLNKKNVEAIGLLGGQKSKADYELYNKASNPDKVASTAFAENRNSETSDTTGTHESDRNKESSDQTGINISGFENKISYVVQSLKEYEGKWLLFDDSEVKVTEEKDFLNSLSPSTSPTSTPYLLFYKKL
Sequence of Cytochrome P450 3A4 (Homo sapiens) (P08684 whole entry, looked up): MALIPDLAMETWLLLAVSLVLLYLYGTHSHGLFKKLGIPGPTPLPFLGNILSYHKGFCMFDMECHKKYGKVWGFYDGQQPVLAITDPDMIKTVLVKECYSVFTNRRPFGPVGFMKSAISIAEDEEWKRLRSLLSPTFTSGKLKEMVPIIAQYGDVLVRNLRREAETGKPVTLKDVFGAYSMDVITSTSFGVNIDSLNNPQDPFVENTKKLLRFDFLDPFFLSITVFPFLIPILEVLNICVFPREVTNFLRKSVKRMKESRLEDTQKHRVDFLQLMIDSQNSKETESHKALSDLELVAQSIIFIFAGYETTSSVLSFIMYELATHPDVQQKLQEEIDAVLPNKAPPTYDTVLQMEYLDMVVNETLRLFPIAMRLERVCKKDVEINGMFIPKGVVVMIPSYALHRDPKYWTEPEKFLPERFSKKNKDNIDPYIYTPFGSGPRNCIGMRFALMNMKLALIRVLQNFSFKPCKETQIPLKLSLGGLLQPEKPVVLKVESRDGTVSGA
Sequence of Cytochrome P450 1A2 (Homo sapiens) (P05177 whole entry, looked up): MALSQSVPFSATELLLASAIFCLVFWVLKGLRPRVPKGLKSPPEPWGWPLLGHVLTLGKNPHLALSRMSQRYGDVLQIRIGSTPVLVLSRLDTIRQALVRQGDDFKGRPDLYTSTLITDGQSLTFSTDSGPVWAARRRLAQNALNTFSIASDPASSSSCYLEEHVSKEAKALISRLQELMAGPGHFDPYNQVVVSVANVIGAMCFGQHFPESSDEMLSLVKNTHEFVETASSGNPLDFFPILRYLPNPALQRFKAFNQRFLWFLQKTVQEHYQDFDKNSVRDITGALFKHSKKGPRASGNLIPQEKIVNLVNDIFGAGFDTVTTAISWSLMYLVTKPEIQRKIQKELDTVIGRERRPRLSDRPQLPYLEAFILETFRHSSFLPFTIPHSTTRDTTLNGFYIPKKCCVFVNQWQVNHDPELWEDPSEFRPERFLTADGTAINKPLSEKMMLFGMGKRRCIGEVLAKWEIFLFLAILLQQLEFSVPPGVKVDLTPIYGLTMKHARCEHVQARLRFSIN
Sequence of Glucocorticoid receptor (Homo sapiens) (P04150 whole entry, looked up, the tested form may be a part): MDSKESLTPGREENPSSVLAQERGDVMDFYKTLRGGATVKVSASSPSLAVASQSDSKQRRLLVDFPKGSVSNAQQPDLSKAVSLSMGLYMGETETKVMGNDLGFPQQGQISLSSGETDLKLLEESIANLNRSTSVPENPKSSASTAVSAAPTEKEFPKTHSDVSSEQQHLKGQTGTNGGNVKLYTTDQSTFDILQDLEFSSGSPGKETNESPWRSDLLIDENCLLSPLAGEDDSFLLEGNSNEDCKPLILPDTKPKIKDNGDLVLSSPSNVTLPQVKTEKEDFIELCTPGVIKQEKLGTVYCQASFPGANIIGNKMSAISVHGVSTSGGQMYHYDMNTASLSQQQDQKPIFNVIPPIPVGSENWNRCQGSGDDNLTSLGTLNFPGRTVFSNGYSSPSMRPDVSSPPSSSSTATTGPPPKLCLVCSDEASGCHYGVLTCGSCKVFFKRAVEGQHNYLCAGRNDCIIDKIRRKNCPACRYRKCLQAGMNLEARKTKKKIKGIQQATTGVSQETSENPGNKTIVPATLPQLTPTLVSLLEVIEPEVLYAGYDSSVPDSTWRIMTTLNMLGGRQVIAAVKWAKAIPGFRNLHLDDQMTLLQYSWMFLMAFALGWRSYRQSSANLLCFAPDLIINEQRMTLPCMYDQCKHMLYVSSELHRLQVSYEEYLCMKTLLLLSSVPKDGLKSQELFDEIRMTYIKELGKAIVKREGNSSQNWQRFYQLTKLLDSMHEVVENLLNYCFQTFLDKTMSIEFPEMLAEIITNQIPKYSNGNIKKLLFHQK
Sequence of Lysosomal acid glucosylceramidase (Homo sapiens) (P04062 whole entry, looked up): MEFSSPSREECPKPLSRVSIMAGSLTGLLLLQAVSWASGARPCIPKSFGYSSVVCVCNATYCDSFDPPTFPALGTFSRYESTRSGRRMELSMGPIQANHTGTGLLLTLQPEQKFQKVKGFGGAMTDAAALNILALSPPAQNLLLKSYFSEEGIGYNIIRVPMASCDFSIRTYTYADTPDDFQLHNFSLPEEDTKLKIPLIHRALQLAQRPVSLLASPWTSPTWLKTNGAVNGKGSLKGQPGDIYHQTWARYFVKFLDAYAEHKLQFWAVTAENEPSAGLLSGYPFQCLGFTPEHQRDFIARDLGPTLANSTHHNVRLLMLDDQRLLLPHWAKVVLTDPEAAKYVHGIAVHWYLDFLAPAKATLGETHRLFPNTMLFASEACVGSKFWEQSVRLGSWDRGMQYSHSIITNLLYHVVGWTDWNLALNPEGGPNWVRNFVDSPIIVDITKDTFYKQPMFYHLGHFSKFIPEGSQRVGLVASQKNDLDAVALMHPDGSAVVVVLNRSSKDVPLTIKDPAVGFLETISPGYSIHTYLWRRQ

Compound: C=C[C@](C)(O)CCC1C(=C)CC(OC(C)=O)C2C(C)(C)CCCC12C (stereo partly specified)
- Potency [1]: 2.51 µM (active)
- Potency [2]: inactive
- Potency [3]: inactive
- outcome [4]: inactive
- activity change, negative = inhibition [5]: -0.933% (inactive)
- max response [5, 20]: 1.16%
- max response [5, 21]: 0.207%

Compound: Nc1ncnc2c1nc(Br)n2C1O[C@H]2COP(=O)(O)O[C@@H]2C1O (stereo partly specified)
- activity change, negative = inhibition [5]: 0.429% (inactive)
- max response [5, 20]: 27.3%
- max response [5, 21]: 29.9%

Compound: COc1ccc(/C=C/C(=O)O)cc1OC
- activity change, negative = inhibition [5]: 14.6% (inactive)
- max response [5, 20]: 4.45%
- max response [5, 21]: 26.5%

Compound: O=C1C=CC2=C3c4cc(O)c(O)cc4CC3(O)COC2=C1O (stereo unspecified)
- Potency [1]: 31.6 µM (active)
- Potency [2]: inactive
- outcome [4]: inactive
- activity change, negative = inhibition [5]: 6.15% (inactive)
- max response [5, 20]: 11.8%
- max response [5, 21]: 21%

Compound: COc1ccccc1-c1nc(N(C)C)c2ccccc2n1
- Potency [6]: > 11.4 µM (inactive)
- activity change, negative = inhibition [7]: 19.2% (inactive)
- Potency [8]: 0.398 µM (active)
- activity change, negative = inhibition [9]: -18.6% (inactive)
- activity, negative = inhibition [10]: 31.2% (inactive)
- Potency [11]: > 46 µM (inactive)
- Potency [12]: > 46 µM (inactive)
- Potency [13]: inactive
- Potency [14]: inactive
- Potency [2]: inactive
- activity change, negative = inhibition [5]: -1.18% (inactive)
- max response [5, 20]: 4.21%
- max response [5, 21]: -1.67%
- Potency [15]: inactive
- Potency [16]: inactive
- Potency [17]: inactive
- Potency [18]: inactive

Compound: COc1ccccc1CNc1ncncc1-c1ccccc1OC
- Potency [6]: > 11.4 µM (inactive)
- activity change, negative = inhibition [7]: -8.41% (inactive)
- activity change, negative = inhibition [9]: -16.1% (inactive)
- activity, negative = inhibition [10]: -9.32% (inactive)
- Potency [11]: > 46 µM (inactive)
- Potency [12]: > 46 µM (inactive)
- Potency [13]: inactive
- Potency [1]: 0.199 µM (active)
- Potency [2]: inactive
- activity change, negative = inhibition [5]: 6.17% (inactive)
- max response [5, 20]: 3.98%
- max response [5, 21]: 9.74%
- Potency [18]: inactive

Compound: CN(C)CCCO[C@H]1C([C@H](O)CO)O[C@@H]2OC(C)(C)O[C@@H]21 (stereo partly specified)
- activity change, negative = inhibition [5]: 1.15% (inactive)
- max response [5, 20]: 19.8%
- max response [5, 21]: 24%

Compound: N#CCCn1c(=O)c(-c2cc(F)cc(F)c2)nc2cnc(Oc3ccccc3)nc21
- Potency [6]: > 11.4 µM (inactive)
- activity change, negative = inhibition [7]: -18% (inactive)
- Potency [8]: 2 µM (active)
- activity change, negative = inhibition [9]: 1.84% (inactive)
- activity, negative = inhibition [10]: -2.23% (inactive)
- Potency [11]: > 9.22 µM (inactive)
- Potency [12]: > 46 µM (inactive)
- Potency [13]: inactive
- Potency [14]: inactive
- activity change, negative = inhibition [5]: 7.78% (inactive)
- max response [5, 20]: 10.8%
- max response [5, 21]: 17.1%
- Potency [15]: inactive
- Potency [16]: inactive
- Potency [17]: inactive
- Potency [18]: inactive

Compound: COc1cccc(Cn2c(=O)c(CCc3ccccc3)nc3cnc(N4CCNCC4)nc32)c1
- Potency [6]: > 11.4 µM (inactive)
- activity change, negative = inhibition [7]: 4.19% (inactive)
- Potency [8]: 12.6 µM (active)
- activity change, negative = inhibition [9]: 19.7% (inactive)
- activity, negative = inhibition [10]: -8.25% (inactive)
- Potency [11]: > 9.22 µM (inactive)
- Potency [12]: > 46 µM (inactive)
- Potency [13]: inactive
- Potency [14]: inactive
- Potency [2]: inactive
- activation [19]: 8.93% (inactive)
- activity change, negative = inhibition [5]: 3.32% (inactive)
- max response [5, 20]: 9.35%
- max response [5, 21]: 12.1%
- Potency [15]: inactive
- Potency [16]: inactive
- Potency [17]: inactive
- Potency [18]: inactive

— PubChem BioAssay (NCATS)
